PrPC surface inh: cell surface PrPC inhibition, primary TR-FRET screen | AID 720596 | inhibition, % at 13.8 µM | P04156 | 0.43% of 370,000 active | TR-FRET read-out; in the data active means inhibition above about 24%
TcdB GH inh: blocks C. difficile toxin B glycohydrolase activity; P18177; TcdB glycohydrolase enzymatic assay, plate reader; inhibition, % at 9.99 µM; 0.24% of 350,000 active; AID 652162; in the data active means inhibition above about 10%
DUSP3 inh: blocks human VHR1 dual specificity phosphatase. AID 1654. P51452. inhibition, % at 13.3 µM. 0.52% of 290,000 active. recombinant VHR phosphatase, pNPP absorbance; in the data active means inhibition above about 50%
Numbers stand for hits. Sampled rows, rich in hits. Any-hit rate of the full collection: about 0.82%.

`O=C(O)Cc1ccc(NC(=O)c2ccc3c(c2)C(=O)N(Cc2ccco2)C3=O)cc1` gave PrPC surface inh inactive, TcdB GH inh inactive and DUSP3 inh inactive.
Cc1nc(SCC(=O)c2cccs2)c2oc3ccccc3c2n1 was read as PrPC surface inh inactive and DUSP3 inh 56.
CS(=O)(=O)N1[C@@H](CO)[C@@H](c2ccccc2)C12CN(Cc1cc(F)ccc1F)C2 was read as TcdB GH inh inactive.
For O=C(NCCc1ccccc1)C1CCCN1C(=O)Nc1ccc(Cl)cc1 (configuration not stated) the results were PrPC surface inh inactive, TcdB GH inh inactive and DUSP3 inh 53.
Screening CCNC(=O)C[C@H]1CC[C@@H]2[C@@H](COc3ccc(NC(=O)c4ccc5c(c4)OCO5)cc3C(=O)N2C)O1 returned TcdB GH inh 14.0.
For Cc1ccc(NC(=O)C2CC(=O)N/C(=N/N=C/c3ccco3)S2)cc1 (configuration not stated) the results were PrPC surface inh inactive and DUSP3 inh 58.
COc1ccc2c3c(n(C)c2c1)[C@H](CO)N(C(=O)CN(C)C)CC31CCN(C(=O)C2CCC2)CC1 was read as TcdB GH inh inactive.
COc1ccc(CN2C[C@H](C)[C@@H](OC)CN(C)C(=O)c3ccc(NC(=O)C4CC4)cc3OC[C@@H]2C)cc1 was read as TcdB GH inh inactive.
For CCC(C)NC(=O)Nc1ccccc1C (configuration not stated) the results were PrPC surface inh inactive and DUSP3 inh 51.6.
CCNC(=O)NC(=O)C(C)N1C(=O)NC(c2ccccc2)(c2ccccc2)C1=O (configuration not stated) was read as PrPC surface inh inactive, TcdB GH inh inactive and DUSP3 inh 55.
Screening CN(C)CC(=O)Nc1ccc2c(c1)[C@H]1C[C@@H](CC(=O)NC3CCCCC3)O[C@H](CO)[C@H]1O2 returned TcdB GH inh inactive.
Screening CNC[C@@H]1OCCCC[C@@H](C)Oc2ccc(NC(=O)CCC(F)(F)F)cc2C(=O)N([C@@H](C)CO)C[C@H]1C returned TcdB GH inh inactive.
For COc1ccc(N2CCN(c3ccc(NC(=O)c4ccc5c(c4)OCO5)cc3C#N)CC2)cc1 the results were DUSP3 inh inactive.
Screening Cc1ccc(-n2nc3c(=O)n(CC(=O)NCc4ccc(C)o4)nc(C)c3c2C)cc1 returned PrPC surface inh inactive, TcdB GH inh inactive and DUSP3 inh 53.
`Cc1c(C(=O)NCc2ccco2)cccc1[N+](=O)[O-]` gave PrPC surface inh inactive and DUSP3 inh inactive.
Screening CC[n+]1c(C)sc2c3ccsc3ccc21 returned PrPC surface inh inactive, TcdB GH inh inactive and DUSP3 inh 51.3.
For CCCCCC(=O)N[C@@H](c1ccccc1)[C@@H](O)C(=O)O[C@H]1C[C@@]2(O)[C@@H](OC(=O)c3ccccc3)C3[C@](C)(C(=O)[C@H](OC(C)=O)C(=C1C)C2(C)C)[C@@H](O)C[C@H]1OC[C@@]31OC(C)=O (some centres not stated) the results were PrPC surface inh inactive, TcdB GH inh inactive and DUSP3 inh inactive.
Screening CCCN1[C@@H]2Cn3c(ccc(-c4cccc(F)c4)c3=O)[C@H]1[C@@H](C(=O)N(C)C)[C@@H]2CO returned TcdB GH inh inactive.
Screening C[C@H](CO)N1C[C@H](C)[C@@H](CN(C)C)Oc2ccc(NS(=O)(=O)c3ccc(Cl)cc3)cc2C1=O returned TcdB GH inh inactive.
Screening COc1ccc2c3c([nH]c2c1)[C@H](CO)N(Cc1ccccc1)CC31CCN(CC2CC2)CC1 returned TcdB GH inh inactive.
CN(C)c1ccc(NC(=O)c2ccc(N3CCOCC3)nc2)cc1 was read as PrPC surface inh inactive, TcdB GH inh inactive and DUSP3 inh 52.
`CN(C[C@H]1N[C@@H](CO)[C@@H]1c1ccc(-c2cccc(F)c2)cc1)S(C)(=O)=O` gave TcdB GH inh inactive.
For C[C@@H]1CN([C@H](C)CO)C(=O)Cc2cc(NC(=O)Nc3cccc4ccccc34)ccc2O[C@H]1CN(C)S(=O)(=O)c1ccc(Cl)cc1 the results were TcdB GH inh inactive.
CC(C(=O)N/N=C/c1ccc(N(C)C)c(Br)c1)N(c1ccccc1)S(C)(=O)=O (configuration not stated) was read as PrPC surface inh inactive and DUSP3 inh 50.
`Cc1ccc(-n2nc3c(=O)n(CCCC(=O)NCc4ccc(C)o4)nc(C)c3c2C)cc1` gave PrPC surface inh inactive, TcdB GH inh inactive and DUSP3 inh inactive.
`CCCN1[C@H](C(=O)NC2Cc3ccccc3C2)[C@@H](CO)[C@@H]2Cn3c(ccc(C4=CCCC4)c3=O)[C@@H]21` gave TcdB GH inh inactive.
For C[C@@H]1CCCCO[C@@H](CN(C)Cc2ccccc2)[C@@H](C)CN([C@@H](C)CO)C(=O)c2cc(NC(=O)Cc3ccccc3)ccc2O1 the results were TcdB GH inh inactive.
`COc1ccc(CN(C)C[C@H]2OCCCC[C@@H](C)Oc3ccc(NS(=O)(=O)c4cn(C)cn4)cc3C(=O)N([C@H](C)CO)C[C@H]2C)cc1` gave TcdB GH inh inactive.
`Cc1ccc(CNC(=O)c2ccc(S(=O)(=O)N3CCCCCC3)cc2)cc1` gave PrPC surface inh inactive and TcdB GH inh inactive.
`O=C(Nc1ccc2cn[nH]c2c1)c1c(Cl)cccc1Cl` gave PrPC surface inh inactive and DUSP3 inh inactive.
For C[C@@H]1CCCCO[C@@H](CN(C)S(C)(=O)=O)[C@H](C)CN([C@@H](C)CO)C(=O)c2cc(NS(=O)(=O)c3ccc(Cl)cc3)ccc2O1 the results were TcdB GH inh inactive.
`COc1cccc(CNS(=O)(=O)c2c(C(=O)N3CCCCC3)c(C)n(C)c2C)c1` gave PrPC surface inh inactive, TcdB GH inh inactive and DUSP3 inh 54.
For Cc1ccc(C(=O)C2=C(O)C(=O)N(Cc3cccnc3)C2c2cccc(Oc3ccccc3)c2)o1 (configuration not stated) the results were PrPC surface inh 44, TcdB GH inh inactive and DUSP3 inh inactive.
For C[C@H]1CN([C@@H](C)CO)C(=O)c2cc(NC(=O)C3CCCCC3)ccc2O[C@@H]1CN(C)CC1CC1 the results were TcdB GH inh inactive.
CN1C(=O)c2cc(NC(=O)c3ccc(C(F)(F)F)cc3)ccc2OC[C@H]2O[C@H](CC(=O)NC3Cc4ccccc4C3)CC[C@@H]21 was read as TcdB GH inh inactive.
`Oc1cccc(/C=N/N2CCN(c3ccccn3)CC2)c1` gave PrPC surface inh inactive, TcdB GH inh inactive and DUSP3 inh inactive.
Screening COCCNc1nc(N)c([N+](=O)[O-])c(NC2CCCCC2)n1 returned PrPC surface inh inactive and TcdB GH inh inactive.
`Cc1nnc(NC(=O)c2c(-c3ccccc3)noc2C)s1` gave PrPC surface inh inactive and DUSP3 inh inactive.
CN(C1CCCCC1)C(CNS(=O)(=O)c1ccccc1)c1ccccc1 (configuration not stated) was read as PrPC surface inh inactive, TcdB GH inh inactive and DUSP3 inh 53.
CCC(C)OC(=O)c1cc(C)nc2c(Br)cc(Br)cc12 (configuration not stated) was read as PrPC surface inh inactive and DUSP3 inh 58.
`CO[C@H]1CN(C)C(=O)c2ccc(NC(=O)Nc3ccccc3)cc2OC[C@H](C)NC[C@H]1C` gave TcdB GH inh inactive.
Screening O=c1c2ccccc2oc2ccc(NCCCN3CCOCC3)cc12 returned PrPC surface inh inactive, TcdB GH inh 13 and DUSP3 inh inactive.
Screening Cc1nnc(SCC(=O)NC2CCCC2)n1-c1ccccc1 returned PrPC surface inh inactive and TcdB GH inh inactive.
